# Screen size: about 1,200 compounds; about 360 (30%) were called active. No rule for the calls is given here. These entries were drawn from the full list. A call without a number means that no potency is given here. Potency and affinity values are given separately.
# Test: bacterial growth inhibition, dose response, counter-screen, BacTiter-Glo luminescence, cherry-picked samples (AID 504843);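 also: growth measured after 8 h incubation at 30 °C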
# Conditions: BacTiter-Glo ATP luminescence; series mostly up to 15 µM
row,Compound,outcome
1,COc1cccc(NC(=O)c2ccc3c(SCC(=O)O)c4c(nc3c2)CCCC4)c1,inactive
2,CC(=O)Nc1cccc(Oc2nc(C(F)(F)F)nc3ccccc23)c1,inactive
3,Cc1ccc(OCCOCCNC(C)(C)C)c([N+](=O)[O-])c1,inactive
4,N#Cc1ccccc1CSc1ccccn1,inactive
5,CC(CN1CCOCC1)(NS(=O)(=O)c1ccccc1)c1ccccc1 (stereo unspecified),inactive
6,O=C(CNC1CCCCC1)Nc1cc(S(=O)(=O)N2CCOCC2)ccc1Cl,inactive
7,O=C(CNC1CCCCCC1)Nc1ccccc1N1CCCCC1,inactive
8,O=C(NCCOC(=O)c1cccs1)c1cccnc1,inactive
9,COc1ccc(OC)c(-n2c(SCC(=O)N3CCc4ccccc43)nc3c(c2=O)SCC3)c1,inactive
10,Fc1cccc(NC(=S)NCCCN2CCOCC2)c1,inactive
11,O=C1CCCN1Cc1ccccc1,inactive
12,O=C(Cn1nc(C(=O)O)c2ccccc2c1=O)NCc1ccco1,inactive
13,N#C/C(=C(/O)CN1CCN(c2ccccc2F)CC1)c1nc(-c2ccc(Cl)cc2)cs1,inactive
14,C[C@@H]1CN([C@H](C)CO)C(=O)c2cc(NS(=O)(=O)c3cccs3)ccc2O[C@H]1CN(C)Cc1ccccc1,inactive
15,C(=N\Nc1ccccn1)/c1ccc(N2CCOCC2)cc1,inactive
16,COc1cc(/C=N/NC(=O)c2ccccn2)ccc1OC(=O)c1ccc(Br)cc1,inactive

row,Compound,outcome
1,Cn1c(Cn2c(=O)sc3ccccc32)nnc1SCc1ccccc1F,inactive
2,CCCCCCc1ccc(N2C[C@H](Cc3ccccc3)[C@@H](CC(=O)NCc3ccc(OC)cc3)C2=O)cc1,inactive
3,CCCC(=O)c1c[nH]c(C(=O)N2CCOCC2)c1,inactive
4,CCCNC(=O)COc1coc(CN2CCN(c3ccccc3F)CC2)cc1=O,inactive
5,CCCc1[nH]nc2c1C(c1ccc(OC(=O)c3ccco3)cc1)C(C#N)=C(N)O2 (stereo unspecified),inactive
6,CC(=O)c1ccc([C@H]2C[C@@]34CN(C(=O)OC(C)(C)C)S(=O)(=O)[C@H]3C[C@H]2O4)cc1,inactive
7,CCOC(=O)CSc1nnc(CNC(=O)c2ccc([N+](=O)[O-])cc2)n1C,inactive
8,NC(=O)c1cc2ccc(O)cc2oc1=Nc1ccccc1,inactive
9,Cc1ccc(NCc2nnc3n2CCCCC3)c(C)c1,inactive
10,C[C@H](NS(=O)(=O)c1ccc(Cl)c(Cl)c1)C(=O)OCc1cc(=O)n2cc(Br)ccc2n1,inactive
11,Cc1ccc(NC(=S)NC(=O)c2ccc(F)cc2)cc1S(=O)(=O)Nc1ccccc1Cl,inactive
12,COc1ccc(NS(=O)(=O)c2cc(NC(=O)CCc3ccc(OC)c(OC)c3)ccc2N2CCOCC2)cc1,inactive
13,CCOC(=O)c1c(NC(NC(C)=O)C(Cl)(Cl)Cl)sc(C(C)=O)c1C (stereo unspecified),inactive
14,OCc1ccnc2c(O)cccc12,inactive
15,CCOC(=O)/C(C#N)=C/c1ccc(OCC(=O)Nc2ccccc2)c(OC)c1,inactive
